From PubChem BioAssay AID2284383 (EPA ToxCast) come the findings set out here.

Results filed as inconclusive are left out. The source made the active and inactive calls. Rule for the calls: active = hit-call score of the fitted dose curve at least 0.9, where 1 is the maximum; inconclusive = response in the unintended direction; inactive = score below 0.9.

human Retinoic Acid Receptor gamma (RARg) Agonism, RARG (gene 5916), sequence (P13631 whole entry, looked up): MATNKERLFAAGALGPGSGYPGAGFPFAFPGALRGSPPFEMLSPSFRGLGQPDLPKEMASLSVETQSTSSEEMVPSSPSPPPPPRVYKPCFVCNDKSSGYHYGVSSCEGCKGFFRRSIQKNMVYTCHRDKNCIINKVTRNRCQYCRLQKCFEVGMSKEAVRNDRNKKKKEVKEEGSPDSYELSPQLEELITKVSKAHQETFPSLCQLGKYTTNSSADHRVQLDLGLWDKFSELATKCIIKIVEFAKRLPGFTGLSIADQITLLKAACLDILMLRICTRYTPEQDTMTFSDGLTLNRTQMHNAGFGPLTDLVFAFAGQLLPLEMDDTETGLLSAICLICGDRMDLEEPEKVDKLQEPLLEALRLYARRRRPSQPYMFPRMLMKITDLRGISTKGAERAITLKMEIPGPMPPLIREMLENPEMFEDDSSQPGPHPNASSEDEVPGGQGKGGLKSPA

The target in the test is human Retinoic Acid Receptor gamma (RARg) Agonism, RARG (gene 5916) (UniProt P13631). The experiment in a line: ERF_TW_NR_COA_hRARG: Eurofins (ERF) Nuclear Receptor (NR) Functional Coactivator Assay for human Retinoic Acid Receptor gamma (RARg) Agonism. How it is done:
ERF_TW_NR_COA_hRARG is a biochemical, single-readout assay that uses extracted gene-proteins in a cell-free assay. Measurements were taken 16 hours after chemical dosing in a 96-well plate. […] It is designed to measure FRET using a type of binding reporter as detected by fluorescence intensity of AM580 with fluorimetry technology.Data from the assay component ERF_TW_NR_COA_hRARG was analyzed at the assay endpoint, ERF_TW_NR_COA_hRARG, in the positive analysis fitting direction relative to DMSO as the negative control and baseline of activity. Using a type of binding reporter, gain-of-signal activity can be used to understand changes in binding as they relate to gene RARG. To generalize the intended target to other relatable targets, this assay endpoint is annotated to the nuclear receptor intended target family, where the subfamily is non-steroidal.
Human recombinant retinoic acid receptor […] (RARgamma) receptors expressed in bacteria are used. Test compound and/or vehicle is incubated with the 25 nM receptors and binding buffer in modified Tris-HCl buffer pH 7.4 for 16 hours at 4C. Determination of the amount of complex formed is read spectrofluorimetrically (excitation:337 nm, emission:620/665 nm). Test compound-induced increase in fluorescence by 50 percent or more (>/= 50%) relative to the 0.3 uM AM580 response indicates possible RARgamma receptor agonist activity. […] Membrane protein may change from lot to lot, the concentration used will be adjusted if necessary.
Regarding `ClC1=C(Cl)[C@]2(Cl)[C@@H]3[C@H]4C[C@H]([C@@H]5O[C@H]45)[C@@H]3[C@@]1(Cl)C2(Cl)Cl`, the AC50 (as a rule, the concentration at which the activity in the assay is half-maximal) was 6.15 µM (active).
Turning to `ClC1=C(Cl)[C@]2(Cl)[C@@H]3[C@@H]4C[C@@H]([C@H]5O[C@@H]45)[C@@H]3[C@@]1(Cl)C2(Cl)Cl`, the AC50 is 6.6 µM (active).
`Cc1ccc2cc3c(ccc4ccccc43)c3c2c1CC3`: the compound was called inactive.
